ERK AVP inh: vasopressin-driven ERK pathway inhibition; Potency, µM (top dose mostly 57.5 µM), actives largely listed as inhibitors; AID 995; 72,000 compounds, 0.99% hits; HEK293-V1b, vasopressin-stimulated pERK AlphaScreen; further: nearly all actives have a fitted effect of over 55% in size
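qHTS, compounds titrated on V1b-expressing HEK293 cells. Preincubation 30 min at 37C, vasopressin 25 nM for 5 min, lysis 10 min, bead incubation 5 hr at room temperature.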
CRE-bla Fsk: modulators of forskolin-stimulated CRE signaling in CHO cells. CHO CRE-bla reporter (cAMP response element driving beta-lactamase), forskolin EC10, beta-lactamase ratio. Potency, µM (series often up to 38.2 µM), actives largely listed as activators. 71,000 compounds, 2.5% hits. AID 662; active means well fitted activation curve with a large enough effect in the signal ratio, with a control signal flat, not every such curve was filed as active; inconclusive means small, poorly fitted or top-dose-only effect, or effect the other way, or a change in a side signal; the % refers to the signal ratio
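Using CellSensor CRE-bla CHO cells in Opti-MEM with 0.5% dialyzed FBS, compounds were titrated with EC10 NKH 477 for 3 h at 37 °C. CCF4 ratio (460/530 nm) gave %Activity; AC50 derived.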
ALOX15B inhib: 15-hLO-2 (ALOX15B) enzyme inhibition; O15296; Potency, µM (top dose mostly 57.1 µM), hits mostly inhibitors; 110,000 compounds, 0.56% hits; purified 15hLO-2, xylenol orange hydroperoxide absorbance; further: nearly all actives have a fitted effect of over 60% in size
Target sequence (O15296 whole entry, looked up): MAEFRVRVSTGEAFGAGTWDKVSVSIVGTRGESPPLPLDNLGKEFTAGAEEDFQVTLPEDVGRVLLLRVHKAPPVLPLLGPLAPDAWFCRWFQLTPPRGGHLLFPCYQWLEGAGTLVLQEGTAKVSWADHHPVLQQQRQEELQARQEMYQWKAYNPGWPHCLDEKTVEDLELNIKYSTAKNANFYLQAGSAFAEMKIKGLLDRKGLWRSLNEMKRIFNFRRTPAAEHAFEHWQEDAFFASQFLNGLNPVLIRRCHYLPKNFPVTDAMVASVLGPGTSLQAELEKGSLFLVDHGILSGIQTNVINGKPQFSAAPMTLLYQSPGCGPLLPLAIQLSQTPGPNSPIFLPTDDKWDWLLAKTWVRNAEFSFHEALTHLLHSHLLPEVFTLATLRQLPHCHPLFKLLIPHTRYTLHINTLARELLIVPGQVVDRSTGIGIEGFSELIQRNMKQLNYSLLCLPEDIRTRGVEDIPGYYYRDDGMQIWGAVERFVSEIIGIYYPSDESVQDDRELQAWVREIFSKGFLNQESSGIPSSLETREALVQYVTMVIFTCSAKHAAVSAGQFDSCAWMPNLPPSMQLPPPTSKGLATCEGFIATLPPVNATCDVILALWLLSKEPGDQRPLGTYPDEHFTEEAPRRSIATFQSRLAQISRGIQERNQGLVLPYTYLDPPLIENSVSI
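Screening format was qHTS against 50 nM purified 15hLO-2 in Hepes pH 7.5 with detergent. Activity follows hydroperoxide formation from 45 uM arachidonic acid, measured as 573:405 nm absorbance ratio of the ferric-xylenol orange complex.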
15-hLO inh: inhibitors of human 15-lipoxygenase (ALOX15). P16050. purified 15hLO-1, xylenol orange hydroperoxide absorbance. Potency, µM (doses to about 57.1 µM), actives largely listed as inhibitors. 74,000 compounds, 1.4% hits; further: nearly all actives have a fitted effect of over 55% in size
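Purified human 15hLO-1 (40 nM) in 25 mM Hepes pH 7.5, 0.01% Triton X-100, preincubated 15 min RT with compound, then 50 uM arachidonic acid for 6 min. Hydroperoxide read by ferrous/xylenol orange, 30 min; 573/405 nm absorbance ratio gave progress.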
Of the large screens only hits and unclear results are named; the others gave an inactive call; ! = a repeat was not active. This is a sample that favours compounds with a hit; in the whole collection about 3.2% have one here. Unless noted, the call rests on the fitted dose curve; in most records, active means well fitted inhibition curve with a large enough effect; inconclusive means small, poorly fitted or top-dose-only effect; inactive means no such curve, though single readings can be large or run the other way.

Clc1ccccc1-c1ccc2ncnc(NCCN3CCOCC3)c2c1	ERK AVP inh inconclusive, CRE-bla Fsk inconclusive
Nc1nc(O)c2ncn([C@H]3CC[C@@H](CO)O3)c2n1	none (no result: CRE-bla Fsk)
COc1ccc(-c2nnc3sc(-c4cccs4)nn23)cc1OC	ERK AVP inh inconclusive, CRE-bla Fsk 2.5µM
Nc1c(NCCN2CCOCC2)c2ccccc2oc1=O	15-hLO inh 1.6µM
CCn1c(SCC(=O)Nc2nc3ccc(OC)cc3s2)nc2c1c(=O)n(C)c(=O)n2C	ERK AVP inh inconclusive, CRE-bla Fsk 2µM
O=C1N=C(N2CCOCC2)S/C1=C1\C(=O)N(Cc2ccccc2)c2ccc(Br)cc21	none
CC1=C(C#N)c2nc(N)c(C#N)c(C)c2/C1=C\c1ccccc1	ERK AVP inh inconclusive, 15-hLO inh 40µM (no result: ALOX15B inhib)
CC(C)(C)c1ccc(OCC(=O)O)c(Cl)c1	none
COc1ccc(CCn2c(-c3ccco3)nc3ccccc3c2=O)cc1OC	ERK AVP inh 10µM, CRE-bla Fsk inconclusive, 15-hLO inh 4µM
CC1CCC(C(=O)O)([C@H](Br)C(=O)O)CC1 (some centres not stated)	CRE-bla Fsk inconclusive
O=c1c(-c2ccccc2)nc2cnc(N3CCNCC3)nc2n1-c1ccccc1	CRE-bla Fsk inconclusive, 15-hLO inh 0.32µM
O=[N+]([O-])c1ccc2c(N=Nc3ccc4ccccc4c3O)c(O)cc(S(=O)(=O)O)c2c1	ALOX15B inhib 4µM, 15-hLO inh 3.2µM
CCC(=O)N1CCc2cc(OC)c(OC)cc2C1COc1ccc(C(=O)OC)cc1 (configuration not stated)	ERK AVP inh inconclusive, CRE-bla Fsk 4µM
CCc1ccc(NS(=O)(=O)c2ccc3[nH]cc(C(=O)NCC4CCCO4)c(=O)c3c2)cc1 (configuration not stated)	CRE-bla Fsk inconclusive
COCc1cc(C)nc(SCC(=O)c2ccc(O)c(O)c2)c1C#N	15-hLO inh 3.16µM
O=c1oc2ccccc2c(O)c1/C=N/c1nc(-c2ccc(O)c(O)c2)cs1	CRE-bla Fsk inconclusive, 15-hLO inh inconclusive
COc1ccc(CN2C(=O)c3cccnc3C2Nc2cc(Cl)ccc2OC)cc1 (configuration not stated)	ALOX15B inhib inconclusive, 15-hLO inh 16µM
COc1ccc(-c2cc(C(=O)N/N=C/c3ccc(OC)c(OC)c3)[nH]n2)cc1	none (no result: ERK AVP inh, CRE-bla Fsk, ALOX15B inhib)
O=C(CSCc1ccc(Cl)cc1)c1ccco1	ERK AVP inh inconclusive, 15-hLO inh 32µM
C=CC1=C(C)C2=NC1=CC1=NC(=CC3=NC(=CC4=NC(=C2)C(C)=C4CCC(=O)O)C(CCC(=O)O)=C3C)C(C=C)=C1C.[Zn]	CRE-bla Fsk inconclusive, ALOX15B inhib 13µM, 15-hLO inh 10µM
CCOc1ccc2nc(NC(=O)Nc3cccs3)sc2c1	ERK AVP inh 32µM, CRE-bla Fsk inconclusive, 15-hLO inh inconclusive (no result: ALOX15B inhib)
Cc1cc(C(C)(C)C)cc(CNC2CCCCC2)c1O	none
Nc1c(C(=O)N2CCCCC2)sc(=S)n1-c1ccccc1	ERK AVP inh inconclusive, 15-hLO inh 10µM
CCCn1c(C)nc2c(N3CCOCC3)nc(C)nc21	CRE-bla Fsk 10µM
CCCn1c(C)nc2c(NCCCN3CCCCC3C)nc(C)nc21 (configuration not stated)	none
CSc1ccccc1NC(=O)c1c(C)noc1C	CRE-bla Fsk 12.6µM, 15-hLO inh inconclusive
Cc1cc(C(=O)Nc2ccccc2C(F)(F)F)no1	none
CN1CCc2c(sc3c2C(=O)NC(c2cccc(OC(=O)c4cccs4)c2)N3)C1 (configuration not stated)	CRE-bla Fsk inconclusive (no result: ALOX15B inhib)
COCCn1c(=O)c(-c2ccc(OC)cc2)nc2cnc(N3CCN(C)CC3)nc21	CRE-bla Fsk inconclusive
O=c1c(-c2cccs2)nc2cnc(Oc3cccc(Cl)c3)nc2n1C1CC1	CRE-bla Fsk inconclusive
COc1ccc2[nH]cc(CCNc3ncnc4ccc(-c5ccccc5C#N)cc34)c2c1	none
CCCn1c(NC(=O)c2ccc(Cl)c(S(=O)(=O)N3CCCC3)c2)nc2ccccc21	ERK AVP inh 3.2µM, CRE-bla Fsk inconclusive
Cc1ccc(OC2C(O)COC2/C=C/C#Cc2ccc(C(C)(C)C)cc2)cc1 (configuration not stated)	15-hLO inh 3.2µM! (no result: CRE-bla Fsk, ALOX15B inhib)
CCOC(=O)c1[nH]c2c(c1C)C(=O)CC(c1ccc(OC)c(OC)c1)C2 (configuration not stated)	none
N#Cc1c2c(c(=S)n(-c3ccccc3)c1N)CCCC2	CRE-bla Fsk inconclusive, 15-hLO inh 1.6µM
Cn1c(=O)c(-c2ccccc2)nc2cnc(OCc3ccccc3)nc21	none
Nc1ccc(Cl)cc1Cl	none
Cc1ccc(SCCNC(=O)CN2C(=O)c3ccccc3S2(=O)=O)cc1	ERK AVP inh 7.9µM
COc1ccc(CNc2ncnc3ccc(-c4ccccc4C#N)cc23)c(OC)c1	CRE-bla Fsk 3.2µM
COc1ccc(-c2nc3n(n2)C(c2ccncc2)C(C(N)=O)=C(C)N3)cc1 (configuration not stated)	none (no result: ERK AVP inh, CRE-bla Fsk, 15-hLO inh)
COc1ccc2c3c([nH]c2c1)[C@H]1C[C@@H]2[C@@H](C[C@@H](O)[C@H](OC)[C@H]2C(=O)O)CN1CC3	none
O=S(=O)(c1ccccc1)N1CCC[C@@]2(CCN(c3ccncc3)C2)C1	none
Cc1cc(C(=O)CSc2nnc(N)s2)c(C)n1CCc1ccc(Cl)cc1	none
CCCCCCCC/C=C\CCCCCCCC(=O)N(CCO)CCO	CRE-bla Fsk 10µM, 15-hLO inh 1.3µM
C=CCn1c(SCc2c(C)noc2C)nc2sc3c(c2c1=O)CCCCC3	CRE-bla Fsk 2.51µM
COCCn1c(N)c(C(=O)NCC2CCCO2)c2nc3ccccc3nc21 (configuration not stated)	none (no result: ERK AVP inh, CRE-bla Fsk, 15-hLO inh)
C/C=C/Cn1c(SCc2ccc(C)cc2)nc2c1c(=O)[nH]c(=O)n2C	CRE-bla Fsk 13µM, 15-hLO inh inconclusive
O=C(CSc1ncn(-c2ccccc2)n1)Nc1ccc(Br)cn1	CRE-bla Fsk inconclusive, ALOX15B inhib inconclusive, 15-hLO inh 20µM
N#Cc1ccc(CN2CCC3(CC2)CCN(C(=O)c2ccco2)CC3)cc1	none
CN(C)c1ncnc2ccc(-c3cccnc3)cc12	ERK AVP inh inconclusive, CRE-bla Fsk 3.16µM
COC(=O)CSc1nc(-c2cccs2)ccc1C#N	none (no result: ERK AVP inh, CRE-bla Fsk, 15-hLO inh)
CC(=O)C1=C(C)NC(SCC(=O)c2ccccc2)=C(C#N)C1CC(C)C (configuration not stated)	ALOX15B inhib inconclusive, 15-hLO inh 4µM
COc1ccc2[nH]c3nc(SCc4nnc(-c5ccccc5)o4)nnc3c2c1	CRE-bla Fsk 4µM
CCOc1cc(C2NC(=O)NC(C)=C2C(=O)OC(C)CC)cc(Br)c1O (configuration not stated)	CRE-bla Fsk 10µM
COc1ccccc1C(=O)Nc1ccc(S(=O)(=O)N2CCOCC2)cc1	CRE-bla Fsk inconclusive
N#CC1=C(N)SC(N)=C(C#N)C1c1c(Cl)cccc1Cl	15-hLO inh inconclusive
O=C(Nc1cnn(Cc2ccccc2)c1)c1cc2nc(-c3ccco3)cc(C(F)(F)F)n2n1	none
NCCSC[C@H](N)C(=O)O	none
COCOc1ccc(Br)cc1C(=O)/C=C\c1ccc2c(c1)OCO2	none (no result: CRE-bla Fsk, ALOX15B inhib)
CCNC(=O)[C@@H]1CCCN1C(=O)[C@H](CCCN=C(N)N)NC(=O)[C@H](CC(C)C)NC(=O)[C@@H](CC(C)C)NC(=O)[C@H](Cc1ccc(O)cc1)NC(=O)[C@H](CO)NC(=O)[C@H](Cc1c[nH]c2ccccc12)NC(=O)[C@H](Cc1cnc[nH]1)NC(=O)[C@@H]1CCC(=O)N1	none (no result: ERK AVP inh, CRE-bla Fsk, ALOX15B inhib)
CC(=O)N1CC=CC1(C)C(=O)NCC1CC1 (configuration not stated)	none
CC(CC(=O)O)(CC(=O)O)c1ccccc1	none
O=C(c1ccccc1)c1ccc(OCC(O)CN2CCN(S(=O)(=O)N3CCCCC3)CC2)cc1 (configuration not stated)	none (no result: ERK AVP inh, CRE-bla Fsk, 15-hLO inh)

Bioassay records deposited in PubChem BioAssay by National Center for Advancing Translational Sciences (NCATS).
